Results taken from PubChem BioAssay.
Results filed as inconclusive are left out. Active and inactive are the calls of the source.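 How the source made its calls, unless noted: active means viability at or below 27.92% in each of two runs, the all-compound median minus 4 SD; inconclusive means no clear call, values can overlap the other calls; inactive means the rest.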

Experiment: viability of HCT116 without oncogenic beta-catenin – human colon tumor cells, pilot screen (AID 823;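 active means cell viability at or below a set limit in both duplicate runs, the limit being the all-compound median minus 4 SD, cut at about 23% in these data, passing the limit was not always enough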;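 further: 0% = wells killed by 20 µM Hyamine and 100% = untreated DMSO cell wells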)
Settings: HCT116 beta-catenin knockout viability, CellTiter-Glo, 60 h; at 10 µM; active compounds read low

Row | Structure (SMILES) | viability
1 | Cc1c(C(=O)NC2CC2)oc2ccc(S(=O)(=O)N3CCCCCC3)cc12 | 92.9% (inactive)
2 | CC1=C(C(=O)Nc2ccccc2)C(c2ccccn2)n2nc(CCCO)nc2N1 (stereo not drawn) | 96.3% (inactive)
3 | O=C(O)c1ccc(-c2ccc(O)c(F)c2)cc1 | 99.3% (inactive)
4 | Cn1c(=O)cc(NCCc2ccccc2)[nH]c1=O | 87.5% (inactive)
5 | Cc1noc(/C=C/N(C)C)c1S(=O)(=O)N1CCCC(C(=O)NCCC2=CCCCC2)C1 (stereo not drawn) | 92.1% (inactive)
6 | CCN(CC)c1ccc(NC(=O)CN2C(=O)CC(C)(C)S(=O)(=O)c3ccccc32)c(C)c1 | 63.6% (inactive)
7 | COc1ccc(C(=O)NCc2nc3ccccc3[nH]2)cc1OC | 102% (inactive)
8 | CSc1ccccc1NC(=O)c1cnc2n(c1=O)CCS2 | 105% (inactive)
9 | Cc1ccc(C(c2sc3ncnn3c2O)N2CC(C)CC(C)C2)cc1 (stereo not drawn) | 99.8% (inactive)
10 | CC1CCN(c2oc(-c3ccccc3F)nc2C#N)CC1 | 89.4% (inactive)
11 | COc1nc(Oc2ccc(=O)n(C)n2)nc(N(C)C)n1 | 95.2% (inactive)
12 | Cc1nc2c(-c3ccc(F)cc3)c(C)nn2c(C)c1CCC(=O)NC(C)CCc1ccco1 (stereo not drawn) | 75% (inactive)
13 | COc1ccc(Cl)cc1S(=O)(=O)N1CCN(c2ccc(F)cc2)CC1 | 82.4% (inactive)
14 | CC1CCc2nn(CC(=O)Nc3ccc(F)cc3F)cc2C1 (stereo not drawn) | 97.8% (inactive)
15 | COc1ccc(NC(=O)C2Cc3ccccc3C(=O)O2)cc1 (stereo not drawn) | 105% (inactive)
16 | Cc1cc(N=Cc2cc(Br)ccc2O)no1 | 90.8% (inactive)
17 | COc1ccc(-c2nc(CS(=O)CC(=O)NCc3ccccn3)c(C)o2)cc1 (stereo not drawn) | 95.9% (inactive)
18 | CCOc1cc(C2CC(=O)N3CN(C4CCCCC4)CSC3=C2C#N)ccc1O (stereo not drawn) | 105% (inactive)
19 | CCc1ccccc1N1CC23C=CC(O2)C(C(=O)O)C3C1=O (stereo not drawn) | 96% (inactive)
20 | CCN(CC)C1CCCCC1NS(=O)(=O)c1ccc(Cl)cc1 (stereo not drawn) | 86.5% (inactive)
21 | Cc1cc(=O)oc2c1c(C)nn2-c1ccc(C(=O)OC(C)C)cc1 | 97.3% (inactive)
22 | O=C(CS(=O)(=O)Cc1ccccc1)Nc1nc2ccccc2s1 | 101% (inactive)
23 | CSc1nc2c(c(=O)n1C)SC(C)C2 (stereo not drawn) | 103% (inactive)

Experiment: viability of PTEN-null HCT116 cells – cell-based, HCT116 clonal line, CellTiter-Glo, pilot screen (AID 824);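 further: 0% = 20 µM Hyamine control and 100% = vehicle cell control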
Settings: HCT116 PTEN-deleted viability, 60 h, at 10 µM, active compounds read low

Row | Structure (SMILES) | viability
24 | CCCCSc1nc2c(cnn2-c2ccc(F)cc2)c(=O)[nH]1 | 93.7% (inactive)
25 | C=C(Cl)COc1ccc2c(C)cc(=O)oc2c1 | 84% (inactive)
26 | COc1ccc(NC(=O)CSc2nnc(Cc3cccn3C)n2-c2ccc(F)cc2)cc1OC | 94.2% (inactive)
27 | CCCCSc1nc(CCC)cc(=O)[nH]1 | 104% (inactive)
28 | Cc1noc(/C=C/N(C)C)c1S(=O)(=O)N1CCc2ccccc21 | 68.7% (inactive)
29 | COc1cccc(/C=N/n2cnnc2)c1OCc1ccccc1 | 98.9% (inactive)
30 | COC(=O)Cn1c(CN2CCOCC2)nc2c1c(=O)n(C)c(=O)n2C | 96.7% (inactive)
31 | COc1ccc(N(CC(=O)Nc2cc(C)ccc2C)S(=O)(=O)c2c(C)nn(C)c2C)cc1 | 80.3% (inactive)
32 | CCOC(=O)N1CCN(C(=O)c2c(-c3ccccc3)noc2C)CC1 | 87.6% (inactive)
33 | O=C(CSc1ncnc2nc[nH]c12)c1ccc(Cl)cc1 | 37.7% (inactive)
34 | Brc1ccccc1-c1nc(-c2ccccc2)no1 | 70.6% (inactive)
35 | Cc1nc2ccc(S(=O)(=O)NC(C(=O)NCc3cccs3)C(C)C)cc2s1 (stereo not drawn) | 99.6% (inactive)
36 | COc1ccc(-n2c(Cc3cccn3C)nnc2SCC(=O)Nc2ccccc2)cc1 | 85.3% (inactive)
37 | O=c1oc2c3c4c(cc2s1)CCCN4CCC3 | 97.1% (inactive)
38 | COc1cc2c(cc1OC)C(C)N(C(=O)Cn1ncc3c1-c1ccccc1OC3)CC2 (stereo not drawn) | 89.8% (inactive)
39 | O=C(CSc1ccc2nnc(-c3ccccc3)n2n1)N1CCN(c2ccccc2)CC1 | 93.8% (inactive)
40 | CCOC(=O)C1CCCN(C(=O)c2ccc(CS(=O)(=O)c3ccc(Br)cc3)o2)C1 (stereo not drawn) | 98.6% (inactive)
41 | Cc1c(C(=O)NC2CC2)oc2ccc(S(=O)(=O)N3CCCCCC3)cc12 | 90.8% (inactive)
42 | CC1=C(C(=O)Nc2ccccc2)C(c2ccccn2)n2nc(CCCO)nc2N1 (stereo not drawn) | 92.9% (inactive)
43 | O=C(O)c1ccc(-c2ccc(O)c(F)c2)cc1 | 97.4% (inactive)

Row | Structure (SMILES) | viability
44 | Cn1c(=O)cc(NCCc2ccccc2)[nH]c1=O | 88.3% (inactive)
45 | Cc1noc(/C=C/N(C)C)c1S(=O)(=O)N1CCCC(C(=O)NCCC2=CCCCC2)C1 (stereo not drawn) | 72.8% (inactive)
46 | CCN(CC)c1ccc(NC(=O)CN2C(=O)CC(C)(C)S(=O)(=O)c3ccccc32)c(C)c1 | 78.1% (inactive)
47 | COc1ccc(C(=O)NCc2nc3ccccc3[nH]2)cc1OC | 98.2% (inactive)
48 | CSc1ccccc1NC(=O)c1cnc2n(c1=O)CCS2 | 85.8% (inactive)
49 | Cc1ccc(C(c2sc3ncnn3c2O)N2CC(C)CC(C)C2)cc1 (stereo not drawn) | 97% (inactive)
50 | CC1CCN(c2oc(-c3ccccc3F)nc2C#N)CC1 | 88.9% (inactive)
51 | COc1nc(Oc2ccc(=O)n(C)n2)nc(N(C)C)n1 | 101% (inactive)
52 | Cc1nc2c(-c3ccc(F)cc3)c(C)nn2c(C)c1CCC(=O)NC(C)CCc1ccco1 (stereo not drawn) | 82.3% (inactive)
53 | COc1ccc(Cl)cc1S(=O)(=O)N1CCN(c2ccc(F)cc2)CC1 | 89.7% (inactive)
54 | CC1CCc2nn(CC(=O)Nc3ccc(F)cc3F)cc2C1 (stereo not drawn) | 98.3% (inactive)
55 | COc1ccc(NC(=O)C2Cc3ccccc3C(=O)O2)cc1 (stereo not drawn) | 104% (inactive)
56 | Cc1cc(N=Cc2cc(Br)ccc2O)no1 | 95.8% (inactive)
57 | COc1ccc(-c2nc(CS(=O)CC(=O)NCc3ccccn3)c(C)o2)cc1 (stereo not drawn) | 98.5% (inactive)
58 | CCOc1cc(C2CC(=O)N3CN(C4CCCCC4)CSC3=C2C#N)ccc1O (stereo not drawn) | 95.1% (inactive)
59 | CCc1ccccc1N1CC23C=CC(O2)C(C(=O)O)C3C1=O (stereo not drawn) | 102% (inactive)
60 | CCN(CC)C1CCCCC1NS(=O)(=O)c1ccc(Cl)cc1 (stereo not drawn) | 92.6% (inactive)
61 | Cc1cc(=O)oc2c1c(C)nn2-c1ccc(C(=O)OC(C)C)cc1 | 87.4% (inactive)
62 | O=C(CS(=O)(=O)Cc1ccccc1)Nc1nc2ccccc2s1 | 97.1% (inactive)
63 | CSc1nc2c(c(=O)n1C)SC(C)C2 (stereo not drawn) | 93.5% (inactive)
